Measurements published in a collection of fitness landscapes (doi:10.1016/j.celrep.2020.107928).
The full ranking holds about 81,000 sequences; the median of “one-hybrid fitness for binding parS DNA” is about -0.17, and the highest 2% start at about 0.51. The sample holds the highest values, similar sequences and a random draw of the others, so the mix is not that of the screen.

B1: Caulobacter ParB omega fusion; a variant is named by its letters at X, in order, B8GW30 (parent)
chain: MESVVVGEPGMSEGRRGLGRGLSALLGEVDAAPAQAPGEQLGGSREAPIEILQRNPDQPRRTFREEDLEDLSNSIREKGVLQPILVRPSPDTAGEYQIVAGERAWRAAQRAGLKTVPIMVRELDDLAVLEIGIIENVQRADLNVLEEALSYKVLMEKFERTQENIAQTIGKSXSHVANXMRLLXLPDEVQSYLVSGELTAXHARAIAAAADPVALAKQIIEGGLSVRETEALARKAPNLSAGKSKGGRPPRVKDTDTQALESDLSSVLGLDVSIDHRGSTGTLTITYATLEQLDDLCNRLTRGI

Variants of: B1
Assay: one-hybrid fitness for binding parS DNA (scaled: cognate 1, non-cognate 0); higher = stronger binding
Settings: with parS DNA site
How it was run: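 The reporter was HIS3, with the binding site 19 bp from the promoter, in E. coli USO used for bacterial one-hybrid selection of Caulobacter ParB libraries with four specificity codons randomised. Growth was on M9 lacking histidine, with 0.1 mM IPTG and 5 mM 3-AT, for 48 hours at 37°C. Illumina sequencing covered plasmids before and after selection; three replicate libraries were pooled and variants with under 10 reads dropped. A fitness score is the log change in variant-to-wild-type read ratio, rescaled to the cognate and non-cognate references.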

Variant | one-hybrid fitness for binding parS DNA
SIKI | ≤ 0.2
YAQR | ≤ 0.2
PSHG | ≤ 0.2
PMWK | ≤ 0.2
IENR | ≤ 0.2
ANYG | ≤ 0.2
HGQS | ≤ 0.2
KWCC | ≤ 0.2
NAYS | ≤ 0.2
ENRN | ≤ 0.2
TWCR | ≤ 0.2
THVD | ≤ 0.2
RMWL | ≤ 0.2
RSWH | ≤ 0.2
RPWC | ≤ 0.2
RSWN | 0.412
RSWC | 0.847
RLWC | 0.952
RLWF | 0.255
RLWM | 0.342
RMWM | 0.344
RCWC | 0.959
RMWC | 0.984
REWC | ≤ 0.2

Variant | one-hybrid fitness for binding parS DNA
LRIP | ≤ 0.2
LILQ | ≤ 0.2
ENVC | ≤ 0.2
PHDG | ≤ 0.2
NQKT | ≤ 0.2
QLHL | ≤ 0.2
SRVM | ≤ 0.2
CYAS | ≤ 0.2
LQFE | ≤ 0.2
IFWT | 0.24
YSKG | ≤ 0.2
TVTW | ≤ 0.2
LNPP | ≤ 0.2
GYPI | ≤ 0.2
RLAQ | ≤ 0.2
RLFQ | ≤ 0.2
RLFR | ≤ 0.2
RLAT | 0.938
RLFT | 0.838
RLAK | ≤ 0.2
SNGD | ≤ 0.2
SLHC | ≤ 0.2
QQSF | ≤ 0.2
CLAL | ≤ 0.2

Variant | one-hybrid fitness for binding parS DNA
LSRM | ≤ 0.2
SMQP | ≤ 0.2
RRSP | ≤ 0.2
RRSN | 0.695
RRSH | ≤ 0.2
RRSR | ≤ 0.2
RRSS | 0.653
RRSD | ≤ 0.2
EKER | ≤ 0.2
TCNL | ≤ 0.2
QSVW | ≤ 0.2
TGSG | ≤ 0.2
MLIG | ≤ 0.2
TASY | ≤ 0.2
GFDT | ≤ 0.2
RPST | ≤ 0.2
REST | ≤ 0.2
RSST | 0.883
RSSM | 0.327
RDST | ≤ 0.2
RCST | 0.923
PKQP | ≤ 0.2
RNAD | ≤ 0.2
RNFD | ≤ 0.2

Variant | one-hybrid fitness for binding parS DNA
RNAS | 0.914
RNAH | ≤ 0.2
RNFN | 0.256
RNFS | 0.719
KHDT | ≤ 0.2
WNNG | ≤ 0.2
RVFM | 0.363
RVAR | ≤ 0.2
RVFT | 0.917
RVAT | 0.916
RVAF | 0.259
RVFY | 0.464
SPGM | ≤ 0.2
RMRD | ≤ 0.2
RMCC | 0.985
RMYK | ≤ 0.2
RMSN | 0.449
RMYC | 1.01
RMCR | ≤ 0.2
RMCF | 0.217
RMSC | 0.956
RMRC | 0.867
RMRH | 0.261
RMYF | 0.289

Variant | one-hybrid fitness for binding parS DNA
RMSP | 0.204
LSPY | ≤ 0.2
LVGR | ≤ 0.2
GTAK | ≤ 0.2
ELGD | ≤ 0.2
QSMI | ≤ 0.2
EQMT | ≤ 0.2
IWTC | ≤ 0.2
GPTP | ≤ 0.2
PHIN | ≤ 0.2
LTQT | ≤ 0.2
RDMK | ≤ 0.2
TFCT | ≤ 0.2
RMLL | ≤ 0.2
RMLR | ≤ 0.2
RMLC | 0.983
THQL | ≤ 0.2
RMEA | 0.495
RMRA | 0.765
NMRA | ≤ 0.2
RMYA | 0.651
DMYA | ≤ 0.2
QQDP | ≤ 0.2
GWES | ≤ 0.2

Variant | one-hybrid fitness for binding parS DNA
RSIG | 0.822
RCIG | 0.955
RPIG | ≤ 0.2
RDIG | ≤ 0.2
REIG | ≤ 0.2
RSPG | 0.507
PLWA | ≤ 0.2
FGAE | ≤ 0.2
KGTY | ≤ 0.2
VTTC | ≤ 0.2
MCDS | ≤ 0.2
TPPY | ≤ 0.2
HNSC | ≤ 0.2
RMGH | ≤ 0.2
RMYG | 1.03
RMHF | 0.269
RMHM | 0.374
RMGN | 0.453
RMGG | 0.993
RMDN | 0.375
RMDG | 0.917
RMHG | 1.01
RMYQ | 0.205
RMDH | ≤ 0.2

Variant | one-hybrid fitness for binding parS DNA
RMYR | 0.225
SGDY | ≤ 0.2
SKDT | ≤ 0.2
VGNC | ≤ 0.2
RNAF | ≤ 0.2
FYKS | ≤ 0.2
RLMI | ≤ 0.2
SYAC | ≤ 0.2
QDNF | ≤ 0.2
CRIC | ≤ 0.2
DYAR | ≤ 0.2
QGFS | ≤ 0.2
TIDG | ≤ 0.2
QNGG | ≤ 0.2
NVIK | ≤ 0.2
RMRL | ≤ 0.2
RMNM | 0.351
RMRG | 0.962
RMNR | ≤ 0.2
RMRF | 0.368
RMNG | 0.999
PVDG | ≤ 0.2
TFGE | ≤ 0.2
DQLH | ≤ 0.2

Variant | one-hybrid fitness for binding parS DNA
HHQA | ≤ 0.2
RPVS | ≤ 0.2
RCVS | 1.02
RCVH | ≤ 0.2
RSVP | ≤ 0.2
RSVS | 0.946
RSVN | 0.342
RDPY | ≤ 0.2
NTKG | ≤ 0.2
RMDC | 0.889
RMDK | ≤ 0.2
RMNN | 0.467
RMNC | 0.969
RMDM | 0.302
RMNE | ≤ 0.2
KILI | ≤ 0.2
PNVW | ≤ 0.2
STNR | ≤ 0.2
QRCN | ≤ 0.2
RTVR | ≤ 0.2
RTVC | 0.929
DTKC | ≤ 0.2
RTKC | 0.813
RTKK | ≤ 0.2

Variant | one-hybrid fitness for binding parS DNA
TIRR | ≤ 0.2
RNYV | ≤ 0.2
LASP | ≤ 0.2
DNAR | ≤ 0.2
QMYE | ≤ 0.2
DIAA | ≤ 0.2
RIAA | 0.62
NIAA | ≤ 0.2
RIFA | 0.529
PPGC | ≤ 0.2
WPHF | ≤ 0.2
EGPL | ≤ 0.2
RVNN | 0.416
RVDN | 0.371
RVDS | 0.974
RVND | ≤ 0.2
RVDP | ≤ 0.2
RVNS | 0.915
NYLV | ≤ 0.2
NSCK | ≤ 0.2
IGDM | ≤ 0.2
LLDM | ≤ 0.2
RKDA | 0.536
RKNA | 0.834

Variant | one-hybrid fitness for binding parS DNA
NKNA | ≤ 0.2
TAPI | ≤ 0.2
IGRG | ≤ 0.2
CPMT | ≤ 0.2
RTKY | 0.89
RPKY | ≤ 0.2
RKKY | 0.492
RTVY | 0.443
RLKY | 0.704
RIVY | 0.469
RCKY | 0.716
RLVY | 0.465
RIKY | 0.747
QPIK | ≤ 0.2
KIKS | ≤ 0.2
KKAL | ≤ 0.2
YKKT | ≤ 0.2
ALMT | ≤ 0.2
EPHL | ≤ 0.2
FFHG | ≤ 0.2
FQRT | ≤ 0.2
GLWL | ≤ 0.2
GYNP | ≤ 0.2
PKHV | ≤ 0.2

Variant | one-hybrid fitness for binding parS DNA
LGGC | ≤ 0.2
SFKY | ≤ 0.2
RHKY | 0.518
RHVY | 0.354
RFVY | 0.301
RSVY | 0.37
RRKY | 0.856
RSKY | 0.609
RDKY | ≤ 0.2
RFKY | 0.569
RHYY | 0.438
RRVY | 0.247
QMIF | ≤ 0.2
VKTF | ≤ 0.2
YLRV | ≤ 0.2
VMPR | ≤ 0.2
CRLW | ≤ 0.2
GEYT | ≤ 0.2
RAPY | ≤ 0.2
RAVY | 0.412
RAKY | 0.644
RMVY | 0.438
RMKY | 0.782
KEPT | ≤ 0.2

Variant | one-hybrid fitness for binding parS DNA
QTVF | ≤ 0.2
RIVS | 1.01
RIKD | ≤ 0.2
RIKS | 0.822
RIKP | ≤ 0.2
RIVP | ≤ 0.2
RIVD | ≤ 0.2
NSRE | ≤ 0.2
AKIQ | ≤ 0.2
TIGL | ≤ 0.2
RCGP | ≤ 0.2
RCGS | 0.945
RFGS | 0.969
RMGD | ≤ 0.2
RPGS | ≤ 0.2
RMGS | 0.988
RAGS | 0.989
RFGH | 0.245
RFGN | 0.435
RMGP | 0.235
RAGD | ≤ 0.2
RAGN | 0.448
SGNV | ≤ 0.2
PNMM | ≤ 0.2

Variant | one-hybrid fitness for binding parS DNA
SVIY | ≤ 0.2
CGSR | ≤ 0.2
AIHE | ≤ 0.2
NKPL | ≤ 0.2
WVGM | ≤ 0.2
CMEW | ≤ 0.2
NDFI | ≤ 0.2
KPTT | ≤ 0.2
WGPD | ≤ 0.2
RKGN | 0.429
RHGS | 0.888
RKGD | ≤ 0.2
RIGP | ≤ 0.2
RHGD | ≤ 0.2
RTGN | 0.44
RTGD | ≤ 0.2
RIGS | 0.959
RHGN | 0.363
RKGS | 0.833
RTGS | 0.92
RIGN | 0.477
